Experiment [1] deals with Cytochrome P450 1A2 (Homo sapiens) (UniProt P05177). As to the kind of experiment: p450-cyp1a2 (AID 410; calls by dose curve; also: potency is read from the fitted curve at half-maximal effect). The method, boiled down:
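20nM CYP1A2 with 100uM Luciferin-ME (at Km) in 100mM KPO4; compound preincubated 10 min, NADPH regeneration added, 60 min at room temperature. Luciferin quantified by luminescence after detection reagent; normalized to 57 uM furafylline.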

In experiment [2] the target is Glucocorticoid receptor (Homo sapiens) (UniProt P04150). As to the kind of experiment: GR-GFP Redistribution (AID 450;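 active = compounds whose dose series gives a full or clear partial fitted curve of increased nuclear translocation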; also: potency is read from the fitted curve at half-maximal effect). The following applies: U2OS GR-GFP nuclear translocation, laser cytometry, 2 h.
Sequence of Glucocorticoid receptor (Homo sapiens) (P04150 whole entry, looked up): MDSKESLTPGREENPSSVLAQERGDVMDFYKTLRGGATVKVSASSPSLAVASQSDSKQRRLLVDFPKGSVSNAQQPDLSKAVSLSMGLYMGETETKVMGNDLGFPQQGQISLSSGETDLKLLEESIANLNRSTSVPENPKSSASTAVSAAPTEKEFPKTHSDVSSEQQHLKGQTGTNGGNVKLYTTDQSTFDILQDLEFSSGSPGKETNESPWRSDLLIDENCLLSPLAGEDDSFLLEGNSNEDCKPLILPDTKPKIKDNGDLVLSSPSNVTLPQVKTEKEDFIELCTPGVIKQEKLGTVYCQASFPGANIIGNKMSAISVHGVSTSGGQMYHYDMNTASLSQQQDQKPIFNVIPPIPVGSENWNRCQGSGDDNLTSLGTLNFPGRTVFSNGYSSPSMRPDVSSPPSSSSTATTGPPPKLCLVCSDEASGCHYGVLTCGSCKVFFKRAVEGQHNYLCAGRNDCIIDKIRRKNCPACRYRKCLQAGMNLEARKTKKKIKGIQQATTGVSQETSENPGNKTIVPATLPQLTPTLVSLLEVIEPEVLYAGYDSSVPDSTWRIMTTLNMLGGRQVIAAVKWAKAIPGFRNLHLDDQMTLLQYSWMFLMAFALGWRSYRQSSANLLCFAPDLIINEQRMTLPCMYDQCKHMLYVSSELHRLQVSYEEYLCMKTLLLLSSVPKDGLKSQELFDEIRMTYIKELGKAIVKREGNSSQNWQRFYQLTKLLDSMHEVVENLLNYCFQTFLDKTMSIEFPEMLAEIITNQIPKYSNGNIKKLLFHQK
Experiment [3] shares this target. As to the kind of experiment: GR-EFC Redistribution (AID 451; calls by dose curve; also: potency is read from the fitted curve at half-maximal effect). To be noted: CHO-K1 GR-EFC translocation, beta-gal luminescence, 2 h. The essentials:
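CHO-K1 cells expressing nuclear EA and GR-ED fragments of b-gal; compounds titrated up to 46 uM final, 2 h at 37 C. GR nuclear translocation read as complemented b-gal luminescence after 1 h RT detection.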

The target in experiment [4] is Mitogen-activated protein kinase 10 (Mus musculus) (UniProt Q61831). As to the kind of experiment: JNK3 AlphaScreen Assay (AID 530; active = well fitted curve in either direction with a large enough effect, not every such curve was filed as active;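 also: kinase came from lysate of stimulated human HepG2 cells; signal reports phosphorylation of biotinylated GST-cJun 1-79 at Ser73 with 10 µM ATP; % is scaled to controls: 0 for no effect and ±100 for the full control effect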). The method, boiled down:
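Pre-activated (IL-1β/TNFα) JNK3 in HepG2 lysates phosphorylates biotin-GST-cJun(1-79), 10 uM ATP; anti-phospho-cJun(Ser73) AlphaScreen read at room temperature, pH 7.6 Tris buffer. Compounds pre-incubated 15 min as titrations.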
(In general: Alpha assays give light when donor and acceptor beads are brought close together.)

For experiment [5], the target named is 3',5'-cyclic-AMP phosphodiesterase 4B (Homo sapiens) (UniProt Q07343). As to the kind of experiment: qHTS Assay for Inhibitors of PDE-IV (AID 607; active = well fitted activation curve with a large enough effect in the main read-out, with a control signal flat, not every such curve was filed as active; also: % of control where 0% means no effect). The essentials: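 Cell-based read-out of cAMP via a modified cyclic nucleotide-gated channel and membrane potential dye (535/590 nm) in HEK293 cells expressing PDE4 endogenously. Compounds tested up to 22.9 uM final; 100 uM RO 20-1724 reference.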
Sequence of 3',5'-cyclic-AMP phosphodiesterase 4B (Homo sapiens) (Q07343 whole entry, looked up): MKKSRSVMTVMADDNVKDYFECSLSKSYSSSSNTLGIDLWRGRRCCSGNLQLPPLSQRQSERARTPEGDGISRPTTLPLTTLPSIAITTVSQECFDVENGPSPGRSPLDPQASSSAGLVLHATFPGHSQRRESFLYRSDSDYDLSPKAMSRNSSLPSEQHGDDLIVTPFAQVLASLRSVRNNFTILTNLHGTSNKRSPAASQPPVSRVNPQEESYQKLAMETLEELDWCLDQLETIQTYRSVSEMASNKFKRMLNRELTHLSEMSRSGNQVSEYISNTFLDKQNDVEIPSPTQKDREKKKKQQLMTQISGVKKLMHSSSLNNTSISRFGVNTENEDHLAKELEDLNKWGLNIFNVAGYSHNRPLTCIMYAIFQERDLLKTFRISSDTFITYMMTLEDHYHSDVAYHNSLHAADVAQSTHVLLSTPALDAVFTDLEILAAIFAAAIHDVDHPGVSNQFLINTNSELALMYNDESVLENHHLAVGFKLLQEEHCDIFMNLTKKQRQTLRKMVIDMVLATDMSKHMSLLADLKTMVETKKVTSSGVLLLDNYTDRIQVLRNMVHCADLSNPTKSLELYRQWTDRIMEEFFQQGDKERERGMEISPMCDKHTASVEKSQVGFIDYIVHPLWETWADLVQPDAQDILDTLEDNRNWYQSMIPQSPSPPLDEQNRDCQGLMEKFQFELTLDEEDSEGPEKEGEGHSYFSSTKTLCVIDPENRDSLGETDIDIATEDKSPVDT
(In qHTS, concentration-response curves come from the screen itself.)

Experiment [6] concerns the target Ubiquitin carboxyl-terminal hydrolase 1 (Homo sapiens) (UniProt O94782). As to the kind of experiment: Inhibitors of USP1/UAF1: Pilot qHTS (AID 504865).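 Also: rhodamine fluorescence freed from ubiquitin-rhodamine substrate followed over time; top concentration of the series differs between compounds; % is scaled to controls: 0 for no effect and ±100 for the full control effect; nearly all actives have a fitted effect of over 35% in size.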 The essentials: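 USP1/UAF1 complex (1nM) preincubated with compound 15 min at room temperature, then Ub-Rho substrate (150nM final) added. Fluorescence read kinetically at 480/540 nm, 6 reads every 60 seconds. Buffer: 50mM HEPES pH 7.8, 0.5mM EDTA, 0.1 mg/ml BSA, 1mM TCEP, 0.01% Tween-20.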

The target of experiment [7] is DNA dC->dU-editing enzyme APOBEC-3G (Homo sapiens) (UniProt Q9HC16). As to the kind of experiment: qHTS for inhibitors of Vif-A3G interactions: Validation (AID 588379). Also: 0% is about no effect. The method, boiled down: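 HeLa cells stably expressing Vif and A3G-eYFP, 700 cells/well, incubated overnight at 37 deg C, then exposed to compound overnight at 37 deg C. Inhibition of Vif-mediated degradation read as increased yellow fluorescence (Ex 488/Em 500-530) by laser-scanning cytometry.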
Sequence of DNA dC->dU-editing enzyme APOBEC-3G (Homo sapiens) (Q9HC16 whole entry, looked up): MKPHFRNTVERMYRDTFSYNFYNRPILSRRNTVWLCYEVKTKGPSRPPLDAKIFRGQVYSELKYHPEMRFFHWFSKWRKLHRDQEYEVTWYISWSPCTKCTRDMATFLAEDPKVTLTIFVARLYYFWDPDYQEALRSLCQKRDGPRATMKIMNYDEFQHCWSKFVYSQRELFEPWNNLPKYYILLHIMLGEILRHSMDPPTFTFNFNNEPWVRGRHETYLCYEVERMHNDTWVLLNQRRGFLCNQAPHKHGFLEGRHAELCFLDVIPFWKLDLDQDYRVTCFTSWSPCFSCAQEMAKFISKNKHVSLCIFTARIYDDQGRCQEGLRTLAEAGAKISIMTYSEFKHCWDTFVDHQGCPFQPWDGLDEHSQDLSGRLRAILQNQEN

Experiment [8] relates to Zika virus NS2B-NS3 protease. As to the kind of experiment: Primary screen GU AMC qHTS for Zika virus inhibitors (AID 1347154).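 Also: 0% = no-inhibitor control and -100% = no-enzyme control; nearly all actives have a fitted effect of over 70% in size.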 The method, boiled down: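 Unlinked Zika NS2B hydrophilic domain–NS3 protease complex at 25 nM in 10 mM Tris-HCl pH 8.0, 0.01% Tween 20, with an AMC peptide substrate. Fluorescence change (340/450 nm) over 15 min at room temperature, normalized to controls, fitted to 4-parameter Hill.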

Experiment [9] can be described thus: Primary qHTS for small molecule stabilizers of the endoplasmic reticulum resident proteome: Secreted ER Calcium Modulated Protein (SERCaMP) assay (AID 1508630). Also: % is scaled to controls: 0 for no effect and ±100 for the full control effect. The method, boiled down: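 GLuc-SERCaMP-expressing SH-SY5Y cells, pretreated 16 h with compound, are challenged with thapsigargin to empty ER calcium stores; after 4 h, coelenterazine is added directly to the medium and luminescence is imaged.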

Experiment [10] deals with Cytochrome P450 2C9 (Homo sapiens) (UniProt P11712). As to the kind of experiment: qHTS Assay for Inhibitors and Substrates of Cytochrome P450 2C9 (AID 883). Also: potency is read from the fitted curve at half-maximal effect; nearly all actives have a fitted effect of over 60% in size. The essentials:
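10nM CYP2C9 + 100uM Luciferin-H (=KM), 25mM KPO4; cpd 10 min 37C; NADPH regen, 60 min 37C; stop/detect with P450 Glo-Buffer 20 min; luminescence. Norm. to 57uM sulphaphenazole as full inhibition.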

For experiment [11], the target named is Cytochrome P450 2C19 (Homo sapiens) (UniProt P33261). As to the kind of experiment: qHTS Assay for Inhibitors and Substrates of Cytochrome P450 2C19 (AID 899). Also: potency is read from the fitted curve at half-maximal effect; nearly all actives have a fitted effect of over 60% in size. The method, boiled down:
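Luminescent read-out of luciferin formed from Luciferin-H EGE (10uM, equal to KM). Enzyme 5nM in 50mM KPO4; compound added, 10 min at 37C, then NADPH regenerating system for 60 min at 37C. Full inhibition defined by 57uM ketoconazole.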

The target in experiment [12] is Cytochrome P450 3A4 (Homo sapiens) (UniProt P08684). As to the kind of experiment: qHTS Assay for Activators of Cytochrome P450 3A4 (AID 885). Also: nearly all actives have a fitted effect of over 65% in size. Also: potency is read from the fitted curve at half-maximal effect. The method, boiled down: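 Signal was normalized against complete inhibition by 57 uM ketoconazole. The reaction used 20nM CYP3A4 with 25uM Luciferin-PPXE, 10-min compound preincubation and a 60-min NADPH-supported step at RT.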
Sequence of Cytochrome P450 3A4 (Homo sapiens) (P08684 whole entry, looked up): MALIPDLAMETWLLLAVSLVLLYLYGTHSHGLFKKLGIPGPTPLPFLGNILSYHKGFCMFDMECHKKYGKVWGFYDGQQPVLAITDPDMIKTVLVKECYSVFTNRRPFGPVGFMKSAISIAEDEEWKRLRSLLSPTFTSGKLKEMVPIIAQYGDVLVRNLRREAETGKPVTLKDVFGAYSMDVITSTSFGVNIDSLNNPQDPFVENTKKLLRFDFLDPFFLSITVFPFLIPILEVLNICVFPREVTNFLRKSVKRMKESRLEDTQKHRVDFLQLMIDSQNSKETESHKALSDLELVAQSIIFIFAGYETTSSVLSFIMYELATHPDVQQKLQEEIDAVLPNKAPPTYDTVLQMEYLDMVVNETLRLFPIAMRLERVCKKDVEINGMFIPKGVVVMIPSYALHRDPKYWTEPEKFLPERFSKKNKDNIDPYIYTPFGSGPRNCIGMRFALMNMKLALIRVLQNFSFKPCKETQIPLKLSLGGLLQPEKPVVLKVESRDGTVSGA

Experiment [13] can be described thus: NFAT Signaling Pathway (AID 444; active = well fitted curve in either direction with a large enough effect, not every such curve was filed as active;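 also: carbachol stimulus at about its EC50 of 1 µM final; % is scaled to controls: 0 for no effect and ±100 for the full control effect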). The following applies: Jurkat NFAT-bla M1, carbachol, beta-lactamase ratio, 5 h; at 38 µM (top of the series). The essentials: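 Jurkat cells with NFAT-driven β-lactamase reporter and co-expressed M1 receptor, stimulated with carbachol (final 1 uM, ~EC50), compound titration, 5 h at 37 °C. CCF4 loaded 1 h at RT; 460/530 nm ratio gave %activity and AC50.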

Experiment [14] in a line: Stat Signaling Pathway (AID 446; active = well fitted curve in either direction with a large enough effect, not every such curve was filed as active;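 also: ME-180 cervical cancer cells given 40 pM IL-6 alongside compound; SIE-controlled beta-lactamase reporter measured as 460/530 nm FRET emission ratio; % is scaled to controls: 0 for no effect and ±100 for the full control effect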). The following applies: ME-180 SIE beta-lactamase reporter, IL-6 stimulated, 5 h; at 38 µM (top of the series). The essentials: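 Reporter line: ME-180 cervical carcinoma, SIE-beta-lactamase. Treatment: compound with 40 pM IL-6, 5 hrs, 37 C, in low-serum OPTI-MEM with 10 mM HEPES pH 7.3. Detection: 460/530 nm fluorescence.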
In experiment [15] the target is Guanine nucleotide-binding protein G(i) subunit alpha-1 (Homo sapiens) (UniProt P63096). As to the kind of experiment: qHTS Assay for Inhibitors of RGS12 GoLoco Motif Activity (Green Fluorophore) (AID 879).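 Also: 0% = labeled peptide with Gαi1 and full inhibition = labeled peptide alone without protein; negative values mean loss of peptide binding seen as reduced polarization.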 The essentials: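 Fluorescence polarization assay: 50 nM Gαi1 with 10 nM FITC-labeled RGS12 GoLoco peptide in 10 mM Tris pH 7.5, 150 mM NaCl, 0.1 mM GDP, 0.05% NP40, 10 min at room temperature with compound.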

For experiment [16], the target named is Cytochrome P450 3A4 (Homo sapiens) (UniProt P08684). As to the kind of experiment: qHTS Assay for Inhibitors and Substrates of Cytochrome P450 3A4 (AID 884). Also: % is scaled to controls: 0 for no effect and ±100 for the full control effect; nearly all actives have a fitted effect of over 50% in size. The essentials: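 20 nM human CYP3A4 with 25 uM Luciferin-PPXE (at KM) in 200 mM KPO4, preincubated 10 min with compound; NADPH regeneration started a 60 min RT reaction. Luciferin detected by luminescence, normalized to 57 uM ketoconazole as full inhibition.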

Experiment [17] addresses Pyruvate kinase (Leishmania mexicana) (UniProt Q27686). As to the kind of experiment: qHTS Validation Assay for Inhibitors of Leishmania Mexicana Pyruvate Kinase (AID 945).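 Also: 0% = DMSO only neutral control wells.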 The method, boiled down: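 Mutant LmPYK (E451W), 0.2 nM, plus 0.5 mM PEP and 0.1 mM ADP in 50 mM imidazole pH 7.2 containing 0.01% Tween 20 and 0.05% BSA. Incubated 1 h at room temperature; luminescence via PKLight, normalized to DMSO.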

Twelve compounds from PubChem BioAssay (NCATS) can be followed below.

Values without a mark were called inactive. Results filed as inconclusive are left out. The source made the active and inactive calls. Unless noted, calls follow the shape of the dose curve; as a rule, active = well fitted curve in the direction sought with a large enough effect; inconclusive = small, poorly fitted or top-dose-only effect, or another doubt; inactive = no such curve, though single readings can be large; an effect the other way counts as inactive or inconclusive.

Sequence of Ubiquitin carboxyl-terminal hydrolase 1 (Homo sapiens) (O94782 whole entry, looked up): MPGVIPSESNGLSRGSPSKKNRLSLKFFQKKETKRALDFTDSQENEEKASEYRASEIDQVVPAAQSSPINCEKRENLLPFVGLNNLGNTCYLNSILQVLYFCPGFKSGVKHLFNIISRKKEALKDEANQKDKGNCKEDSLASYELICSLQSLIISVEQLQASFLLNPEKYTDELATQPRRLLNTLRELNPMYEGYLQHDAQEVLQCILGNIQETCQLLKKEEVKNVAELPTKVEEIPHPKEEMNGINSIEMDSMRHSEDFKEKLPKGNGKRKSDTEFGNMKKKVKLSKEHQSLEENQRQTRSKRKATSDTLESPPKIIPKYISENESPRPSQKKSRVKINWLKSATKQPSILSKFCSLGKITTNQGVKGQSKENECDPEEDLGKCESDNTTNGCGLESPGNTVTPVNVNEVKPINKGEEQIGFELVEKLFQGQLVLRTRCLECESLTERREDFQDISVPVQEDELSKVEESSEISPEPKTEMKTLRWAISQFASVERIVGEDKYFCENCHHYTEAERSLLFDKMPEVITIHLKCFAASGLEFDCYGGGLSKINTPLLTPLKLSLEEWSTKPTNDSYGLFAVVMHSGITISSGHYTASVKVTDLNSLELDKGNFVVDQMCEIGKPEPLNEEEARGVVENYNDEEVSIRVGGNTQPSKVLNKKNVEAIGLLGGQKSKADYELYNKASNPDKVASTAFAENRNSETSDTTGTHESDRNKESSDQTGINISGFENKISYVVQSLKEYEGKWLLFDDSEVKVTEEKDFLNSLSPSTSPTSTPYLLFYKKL
Sequence of Cytochrome P450 1A2 (Homo sapiens) (P05177 whole entry, looked up): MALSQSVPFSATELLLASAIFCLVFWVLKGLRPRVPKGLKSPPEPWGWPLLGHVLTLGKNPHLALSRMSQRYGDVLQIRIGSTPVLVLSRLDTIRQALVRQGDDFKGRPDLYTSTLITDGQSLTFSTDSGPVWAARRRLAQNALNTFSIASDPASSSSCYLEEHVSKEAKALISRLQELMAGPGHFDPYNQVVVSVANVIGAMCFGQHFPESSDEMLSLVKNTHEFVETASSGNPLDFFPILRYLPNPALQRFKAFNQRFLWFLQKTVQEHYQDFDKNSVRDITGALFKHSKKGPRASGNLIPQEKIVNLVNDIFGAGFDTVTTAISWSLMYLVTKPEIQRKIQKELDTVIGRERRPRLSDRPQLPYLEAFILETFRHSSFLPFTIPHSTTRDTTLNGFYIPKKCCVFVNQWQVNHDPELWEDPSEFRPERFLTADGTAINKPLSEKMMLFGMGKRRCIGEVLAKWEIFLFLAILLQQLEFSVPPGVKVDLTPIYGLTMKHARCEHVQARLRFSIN
Sequence of Cytochrome P450 2C9 (Homo sapiens) (P11712 whole entry, looked up): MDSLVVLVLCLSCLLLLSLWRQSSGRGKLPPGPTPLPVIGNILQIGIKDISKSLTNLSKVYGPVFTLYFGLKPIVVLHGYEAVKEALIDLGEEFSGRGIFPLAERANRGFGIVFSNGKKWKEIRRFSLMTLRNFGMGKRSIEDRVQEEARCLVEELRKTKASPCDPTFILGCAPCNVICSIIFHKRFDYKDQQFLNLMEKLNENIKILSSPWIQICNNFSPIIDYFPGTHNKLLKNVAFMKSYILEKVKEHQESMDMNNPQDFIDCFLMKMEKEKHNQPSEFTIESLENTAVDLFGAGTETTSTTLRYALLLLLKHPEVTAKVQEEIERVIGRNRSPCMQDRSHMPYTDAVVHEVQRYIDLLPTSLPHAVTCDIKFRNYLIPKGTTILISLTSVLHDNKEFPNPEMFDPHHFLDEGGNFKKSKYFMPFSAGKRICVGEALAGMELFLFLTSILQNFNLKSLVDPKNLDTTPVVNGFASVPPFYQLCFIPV
Sequence of Cytochrome P450 2C19 (Homo sapiens) (P33261 whole entry, looked up): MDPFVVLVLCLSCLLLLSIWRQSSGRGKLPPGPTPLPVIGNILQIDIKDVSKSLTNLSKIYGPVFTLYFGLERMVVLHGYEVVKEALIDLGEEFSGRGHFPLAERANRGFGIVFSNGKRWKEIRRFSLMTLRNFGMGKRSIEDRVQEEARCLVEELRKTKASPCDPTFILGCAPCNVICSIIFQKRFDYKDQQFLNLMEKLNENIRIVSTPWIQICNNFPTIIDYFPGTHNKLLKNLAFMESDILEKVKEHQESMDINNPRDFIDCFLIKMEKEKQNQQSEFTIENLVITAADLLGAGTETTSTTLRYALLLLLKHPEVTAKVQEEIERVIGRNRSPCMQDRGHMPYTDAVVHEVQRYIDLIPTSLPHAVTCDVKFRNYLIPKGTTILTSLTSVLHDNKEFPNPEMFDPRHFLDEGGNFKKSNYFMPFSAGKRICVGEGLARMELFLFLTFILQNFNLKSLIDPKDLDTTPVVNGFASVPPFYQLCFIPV

Turning to `N[C@H](Cn1ccc(=O)n(Cc2ccccc2C(=O)O)c1=O)C(=O)O`, the Potency entry in experiment [1], in [4], in experiment [5], in [6], in experiment [7] and in [8] was “inactive” throughout. Besides, the Potency result in experiment [9] was “inactive”. The Potency in [2] and in experiment [3] was more than 46 µM each time.

Consider `COc1ccccc1N1CCN(C[C@@H](C(=O)NC(C)(C)C)c2ccccc2)CC1`, for which the Potency in [1] was 0.631 µM (active); in [2], more than 46 µM; in [3] it was more than 46 µM. Moreover, the Potency entry in experiment [6], in [7], in [8] and in experiment [9] was “inactive” each time.

In the case of `CSc1nc(NC2CCCC2)c([N+](=O)[O-])c(NC2CCCC2)n1`, the Potency in [1] was 3.98 µM (active); in experiment [2] it was more than 46 µM; in experiment [3], more than 46 µM; in [10] it was 2 µM (active); in experiment [11] it was 5.01 µM (active). Moreover, the Potency entry in experiment [4], in experiment [5], in [7], in experiment [8] and in [9] was “inactive” in each case.

Regarding `CCCN(C/C=C\I)[C@@H]1CCc2cccc(O)c2C1`, the Potency in experiment [1] is 2.51 µM (active); in experiment [2], more than 46 µM; in experiment [3] it was more than 46 µM; in experiment [12] it was 25.1 µM (active). For the same compound, the Potency result in experiment [4], in experiment [7], in experiment [8] and in experiment [9] was “inactive” throughout.

On to `O[C@H](CCCN1CCN(c2ncc(F)cn2)CC1)c1ccc(F)cc1`, for which the Potency in [1] was 31.6 µM (active); in experiment [2] it was more than 46 µM; in experiment [3] it was more than 46 µM. For the same compound, the Potency result in experiment [4], in experiment [5], in experiment [6], in experiment [7], in experiment [8] and in experiment [9] was “inactive” in each case.

For `COc1ccc2[nH]c(C(=O)c3ccccc3)cc2c1`, the values for the Potency in experiment [1], in experiment [2] and in experiment [3] were 0.1 µM (active), more than 46 µM and more than 46 µM, respectively. Besides, the Potency result in experiment [7], in experiment [8] and in [9] was “inactive” in each case.

As for `O=C(c1ccccc1)[C@@H]1O[C@H]1c1ccc(-c2ccccc2)cc1`, the Potency in [1] was 6.31 µM (active); in experiment [2] it was more than 46 µM; in experiment [3], more than 46 µM. The Potency entry in experiment [4], in [7], in experiment [8] and in [9] was “inactive” each time.

Consider `Cc1cccc([C@@H]2CN(C)CCc3c2cc(O)c(O)c3Cl)c1`, for which the activity change, negative = inhibition in experiment [13] is -15%. In addition, the activity, negative = inhibition in experiment [14] is 11.4%. Further, the Potency in experiment [2] and in experiment [3] was more than 46 µM throughout. For the same compound, the Potency result in experiment [5], in experiment [16], in experiment [17], in experiment [7], in experiment [8] and in experiment [9] was “inactive” in each case. The outcome in experiment [15] was inactive.

Consider `CNC(=O)[C@H]1O[C@H](n2cnc3c(NCc4cccc(I)c4)ncnc32)[C@@H](O)[C@@H]1O`, for which the Potency in experiment [2] and in [3] was more than 46 µM in each case. For the same compound, the Potency entry in [4], in experiment [12], in experiment [6], in experiment [7], in [8] and in experiment [9] was “inactive” each time.

Consider `O=C(NC1CCN(Cc2ccccc2)CC1)c1ccc(I)cc1`, for which the Potency in experiment [2] and in [3] was more than 46 µM throughout. The Potency entry in experiment [4], in [5], in [16], in experiment [6], in experiment [7] and in experiment [8] was “inactive” in each case. The Potency entry in [9] was “inactive”.

On to `O=c1nc2ccccc2c2n1C[C@H](CN1CCN(c3ccccc3)CC1)N2`, for which the Potency in experiment [2] and in experiment [3] was more than 46 µM throughout. The Potency result in experiment [4], in [5], in [6], in experiment [7], in experiment [8] and in experiment [9] was “inactive” each time.

With `Clc1cccc(Nc2nnc(-c3ccccc3)c3ccccc23)c1`, the Potency in experiment [1] is 1.26 µM (active); in [2], more than 46 µM; in [3], more than 46 µM; in experiment [10], 3.98 µM (active); in experiment [11], 0.794 µM (active). The Potency entry in experiment [12], in [7], in experiment [8] and in [9] was “inactive” in each case.
